Results filed as inconclusive are left out. Calls of active or inactive are those of the source. The call rests on the fitted dose curve; in most records, active means well fitted inhibition curve with a large enough effect; inconclusive means small, poorly fitted or top-dose-only effect; inactive means flat fitted curve, though single readings scatter.
Each compound was assayed on CP191 (assay: qHTS profiling for inhibitors of Plasmodium falciparum proliferation (AID 504749;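 further: 0% = DMSO vehicle and full inhibition = artemisinin control; nearly all actives have a fitted effect of over 60% in size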)). Conditions: P. falciparum in erythrocytes, SYBR Green DNA, 72 h; series mostly up to 28.7 µM; activity, negative = inhibition: at the top concentration.
In short: (§1)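 Parasite proliferation within erythrocytes, 72 h exposure. Endpoint: SYBR Green I fluorescence after overnight lysis at room temperature. Controls: 0.29 uM artemisinin, DMSO.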

Row | Compound | activity, negative = inhibition
1 | O=C1c2cccc(O)c2C(=O)c2c(O)cccc21 | -7.98% (inactive)
2 | COc1nccnc1NS(=O)(=O)c1ccc(N)cc1 | -5.75% (inactive)
3 | O=C1c2ccccc2S(=O)(=O)N1CCCCN1CCN(c2ncccn2)CC1 | -10.8% (inactive)
4 | OCC(O)CS (stereo not drawn) | 4.17% (inactive)
5 | CC(CN(C)C)C(C)(O)Cc1ccc(Cl)cc1 (stereo not drawn) | -6.76% (inactive)
6 | NC(=O)CCCCC1CCSS1 (stereo not drawn) | -25.8% (inactive)
7 | O=C(c1ccccc1)C(O)c1ccccc1 (stereo not drawn) | -27.4% (inactive)
8 | CC(C)=CCC/C(C)=C/CO | -8.01% (inactive)
9 | CCOC(=O)[C@H](CCc1ccccc1)N[C@@H](C)C(=O)N1CCC[C@H]1C(=O)O | -0.106% (inactive)
10 | NCc1ccc(S(N)(=O)=O)cc1 | -29.5% [at 12.8 µM] (inactive)
11 | O=C1CC[C@@H](C(=O)O)N1 | -4.35% (inactive)
12 | Cc1c(NC(=O)c2cccnc2)c(=O)n(-c2ccccc2)n1C | -1.31% [at 12.8 µM] (inactive)
13 | CCCCCCCCCCC(CO)CCCCCCCC (stereo not drawn) | -11.7% (inactive)
14 | CCCCCCCC(=O)OCC(COC(=O)CCCCCCC)OC(=O)CCCCCCC | 0.195% (inactive)
15 | CC(=O)N[C@@H](Cc1ccc(O)cc1)C(=O)O | -0.1% (inactive)
16 | CC(=O)Oc1cccc(O)c1 | -8.08% (inactive)
17 | Cc1onc(-c2ccccc2)c1-c1ccc(S(N)(=O)=O)cc1 | 5.7% (inactive)
18 | Cc1c(I)c(=O)n(-c2ccccc2)n1C | 2.61% (inactive)
19 | CN(C(=O)c1c(O)c2ccccc2n(C)c1=O)c1ccccc1 | 16.1% (inactive)
20 | C[C@H]1COc2c(C3(N)CC3)c(F)cc3c(=O)c(C(=O)O)cn1c23 | -0.42% (inactive)
21 | CC(=O)SC[C@@H](Cc1ccccc1)C(=O)NCC(=O)OCc1ccccc1 | -14.5% [at 12.8 µM] (inactive)
22 | O=C(O)CCCCC1CCSS1 (stereo not drawn) | 3.91% (inactive)
23 | CCN1CC(CCN2CCOCC2)C(c2ccccc2)(c2ccccc2)C1=O (stereo not drawn) | 2.68% (inactive)
24 | CN(C/C=C/C#CC(C)(C)C)Cc1cccc2ccccc12 | -3.93% (inactive)

Each compound was assayed on CP192 in the same assay as above. Conditions: P. falciparum in erythrocytes, SYBR Green DNA, 72 h; series mostly up to 28.7 µM; activity, negative = inhibition: at the top concentration.
In short: as §1

Row | Compound | activity, negative = inhibition
25 | O=C1c2cccc(O)c2C(=O)c2c(O)cccc21 | -1.4% (inactive)
26 | COc1nccnc1NS(=O)(=O)c1ccc(N)cc1 | -0.411% (inactive)
27 | O=C1c2ccccc2S(=O)(=O)N1CCCCN1CCN(c2ncccn2)CC1 | -0.178% (inactive)
28 | OCC(O)CS (stereo not drawn) | -5.5% (inactive)
29 | Cc1cc(-n2nc3ccc(Cl)cc3n2)c(O)c(C(C)(C)C)c1 | -2.84% (inactive)
30 | Nc1ncnc(Nc2ccccc2)n1 | -14% (inactive)
31 | NC(=O)CCCCC1CCSS1 (stereo not drawn) | -9.92% (inactive)
32 | CC(=O)OC[C@H]1O[C@@](COC(C)=O)(O[C@H]2O[C@H](COC(C)=O)[C@@H](OC(C)=O)[C@H](OC(C)=O)[C@H]2OC(C)=O)[C@@H](OC(C)=O)[C@@H]1OC(C)=O | 13.7% (inactive)
33 | O=C(c1ccccc1)C(O)c1ccccc1 (stereo not drawn) | -14.8% (inactive)
34 | CC(C)=CCC/C(C)=C/CO | 1.71% (inactive)
35 | CCOC(=O)[C@H](CCc1ccccc1)N[C@@H](C)C(=O)N1CCC[C@H]1C(=O)O | -6.74% (inactive)
36 | NCc1ccc(S(N)(=O)=O)cc1 | 1.81% [at 12.8 µM] (inactive)
37 | O=C1CC[C@@H](C(=O)O)N1 | -0.423% (inactive)
38 | Cc1c(NC(=O)c2cccnc2)c(=O)n(-c2ccccc2)n1C | -13.3% [at 12.8 µM] (inactive)
39 | CCCCCCCCCCC(CO)CCCCCCCC (stereo not drawn) | 1.28% (inactive)
40 | O=C1c2ccccc2C(=O)C1c1ccc(Br)cc1 | -16.1% (inactive)

Row | Compound | activity, negative = inhibition
41 | CCCCCCCC(=O)OCC(COC(=O)CCCCCCC)OC(=O)CCCCCCC | -7.09% (inactive)
42 | CCCCCC(C)N (stereo not drawn) | 9.03% (inactive)
43 | CC(=O)N[C@@H](Cc1ccc(O)cc1)C(=O)O | 3.47% (inactive)
44 | CC(=O)Oc1cccc(O)c1 | 1.19% (inactive)
45 | Cc1onc(-c2ccccc2)c1-c1ccc(S(N)(=O)=O)cc1 | -3.66% (inactive)
46 | O=C1C(c2[nH]c3ccccc3c2O)=Nc2ccccc21 | -3.19% (inactive)
47 | Cc1c(I)c(=O)n(-c2ccccc2)n1C | 9.97% (inactive)
48 | CN(C(=O)c1c(O)c2ccccc2n(C)c1=O)c1ccccc1 | 9.62% (inactive)
49 | C[C@H]1COc2c(C3(N)CC3)c(F)cc3c(=O)c(C(=O)O)cn1c23 | -8.44% (inactive)
50 | CC(=O)SC[C@@H](Cc1ccccc1)C(=O)NCC(=O)OCc1ccccc1 | -3.05% [at 12.8 µM] (inactive)
51 | Cc1[nH]c(C)c(Cl)c(=O)c1Cl | -3.07% (inactive)
52 | CN1C[C@@H]2C[C@H]1CN2c1cc2c(cc1F)c(=O)c(C(=O)O)cn2C1CC1 | -19.3% (inactive)
53 | O=C(O)CCCCC1CCSS1 (stereo not drawn) | -1.67% (inactive)
54 | CCN1CC(CCN2CCOCC2)C(c2ccccc2)(c2ccccc2)C1=O (stereo not drawn) | -3.82% (inactive)
55 | Cc1cc(C)c(NC(=O)CN(CC(=O)O)CC(=O)O)c(C)c1Br | -11.7% (inactive)
56 | CN(C/C=C/C#CC(C)(C)C)Cc1cccc2ccccc12 | 8.42% (inactive)

These compounds were tested on CP194 in the same assay as above. Conditions: P. falciparum in erythrocytes, SYBR Green DNA, 72 h; series mostly up to 28.7 µM; activity, negative = inhibition: at the top concentration.
In short: as §1

Row | Compound | activity, negative = inhibition
57 | O=C1c2cccc(O)c2C(=O)c2c(O)cccc21 | -4.21% (inactive)
58 | COc1nccnc1NS(=O)(=O)c1ccc(N)cc1 | 1.89% (inactive)
59 | O=C1c2ccccc2S(=O)(=O)N1CCCCN1CCN(c2ncccn2)CC1 | -1.84% (inactive)
60 | OCC(O)CS (stereo not drawn) | -4.23% (inactive)
61 | Cc1cc(-n2nc3ccc(Cl)cc3n2)c(O)c(C(C)(C)C)c1 | 0.18% (inactive)
62 | Nc1ncnc(Nc2ccccc2)n1 | -10.4% (inactive)
63 | NC(=O)CCCCC1CCSS1 (stereo not drawn) | -13.7% (inactive)
64 | CC(=O)OC[C@H]1O[C@@](COC(C)=O)(O[C@H]2O[C@H](COC(C)=O)[C@@H](OC(C)=O)[C@H](OC(C)=O)[C@H]2OC(C)=O)[C@@H](OC(C)=O)[C@@H]1OC(C)=O | 0.707% (inactive)
65 | O=C(c1ccccc1)C(O)c1ccccc1 (stereo not drawn) | -9.97% (inactive)
66 | CC(C)=CCC/C(C)=C/CO | -8.86% (inactive)
67 | CCOC(=O)[C@H](CCc1ccccc1)N[C@@H](C)C(=O)N1CCC[C@H]1C(=O)O | -8.49% (inactive)
68 | NCc1ccc(S(N)(=O)=O)cc1 | -5.3% [at 12.8 µM] (inactive)
69 | Cc1cc(OI)c(C(C)C)cc1-c1cc(C(C)C)c(OI)cc1C | -23.5% (inactive)
70 | O=C1CC[C@@H](C(=O)O)N1 | -4.51% (inactive)
71 | Cc1c(NC(=O)c2cccnc2)c(=O)n(-c2ccccc2)n1C | -5.51% [at 12.8 µM] (inactive)
72 | CCCCCCCCCCC(CO)CCCCCCCC (stereo not drawn) | 0.121% (inactive)

Row | Compound | activity, negative = inhibition
73 | O=C1c2ccccc2C(=O)C1c1ccc(Br)cc1 | -7.84% (inactive)
74 | CCCCCCCC(=O)OCC(COC(=O)CCCCCCC)OC(=O)CCCCCCC | -4.25% (inactive)
75 | CCCCCC(C)N (stereo not drawn) | -1.04% (inactive)
76 | CC(=O)N[C@@H](Cc1ccc(O)cc1)C(=O)O | 0.488% (inactive)
77 | CC(=O)Oc1cccc(O)c1 | 1.02% (inactive)
78 | Cc1onc(-c2ccccc2)c1-c1ccc(S(N)(=O)=O)cc1 | 3.84% (inactive)
79 | O=C1C(c2[nH]c3ccccc3c2O)=Nc2ccccc21 | -18.6% (inactive)
80 | Cc1c(I)c(=O)n(-c2ccccc2)n1C | -8.71% (inactive)
81 | CN(C(=O)c1c(O)c2ccccc2n(C)c1=O)c1ccccc1 | 0.747% (inactive)
82 | C[C@H]1COc2c(C3(N)CC3)c(F)cc3c(=O)c(C(=O)O)cn1c23 | -10.7% (inactive)
83 | CC(=O)SC[C@@H](Cc1ccccc1)C(=O)NCC(=O)OCc1ccccc1 | -2.26% [at 12.8 µM] (inactive)
84 | Cc1[nH]c(C)c(Cl)c(=O)c1Cl | -16.3% (inactive)
85 | O=C(O)CCCCC1CCSS1 (stereo not drawn) | -0.257% (inactive)
86 | CCN1CC(CCN2CCOCC2)C(c2ccccc2)(c2ccccc2)C1=O (stereo not drawn) | -15.1% (inactive)
87 | Cc1cc(C)c(NC(=O)CN(CC(=O)O)CC(=O)O)c(C)c1Br | -4.5% (inactive)
88 | CN(C/C=C/C#CC(C)(C)C)Cc1cccc2ccccc12 | -3.14% (inactive)
